Source: PubChem (National Center for Advancing Translational Sciences (NCATS))
Shown are actives, neighbours in structure and some others; about 7.4% of the full set was active somewhere.
ELG1 genotox: genotoxicity induction in ELG1-luciferase HEK293T cells. Potency, µM (series often up to 46 µM), most hits filed as activators. HEK293T ELG1-luciferase reporter, luminescence, 16 h. AID 504466. hit rate 1.3% among 330,000; further: nearly all actives have a fitted effect of over 60% in size
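Step 1: seed 2,000 HEK293T ELG1-luciferase cells per well. Step 2: add compound or DMSO, incubate 16 hr at 37 °C. Step 3: ONE-Glo, 30 min at room temperature, read luminescence.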
FLuc modulator: inhibits or activates purified firefly luciferase, miR-21 counter-screen. purified FLuc, Km substrates, luminescence inhibition. Potency, µM (top dose mostly 57.5 µM), hits mostly inhibitors. hit rate 6.9% among 360,000. P08659; further: nearly all actives have a fitted effect of over 55% in size
Target sequence (P08659 whole entry, looked up): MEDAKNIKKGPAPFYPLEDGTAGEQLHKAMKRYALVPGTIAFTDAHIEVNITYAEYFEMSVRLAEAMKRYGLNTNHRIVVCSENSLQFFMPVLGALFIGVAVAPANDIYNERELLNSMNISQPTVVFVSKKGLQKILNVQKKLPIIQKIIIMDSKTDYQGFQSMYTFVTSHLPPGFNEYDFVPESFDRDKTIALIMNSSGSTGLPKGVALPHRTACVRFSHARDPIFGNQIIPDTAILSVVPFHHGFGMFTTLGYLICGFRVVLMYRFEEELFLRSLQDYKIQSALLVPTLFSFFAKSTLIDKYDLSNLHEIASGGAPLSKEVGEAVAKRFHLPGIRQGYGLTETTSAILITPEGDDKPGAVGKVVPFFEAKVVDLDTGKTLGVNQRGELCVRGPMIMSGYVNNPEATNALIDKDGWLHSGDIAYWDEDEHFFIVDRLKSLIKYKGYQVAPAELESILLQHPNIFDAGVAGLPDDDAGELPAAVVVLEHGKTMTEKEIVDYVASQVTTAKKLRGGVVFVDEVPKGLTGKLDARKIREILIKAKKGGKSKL
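Purified P. pyralis luciferase (10nM final) with 10uM D-luciferin and 10uM ATP (Km levels) in 50mM Tris acetate pH 7.5, 10mM Mg acetate, 0.01% Tween-20, 0.05% BSA; qHTS 6-point titration, ~60 µM downward; luminescence read.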
Rab9 promoter act: Rab9 promoter activation; Huh7 Rab9 promoter-luciferase reporter, luminescence, 24 h; Potency, µM (top dose mostly 9.22 µM), actives largely listed as activators; hit rate 2.8% among 320,000; AID 485297; further: nearly all actives have a fitted effect of over 60% in size
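Huh7 cells stably carrying a Rab9 promoter-luciferase reporter, 1500 cells per well in OP-MEM I with 10% FBS, treated with compound 24 hours at 37C. Luciferase activity read by luminescence after 10 minutes with Amplite reagent.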
Luc counter: blocks Kinase-Glo luciferase, a counter-screen artifact; Kinase-Glo luciferase, ATP luminescence, 8 min; Q27757; AID 1379; Potency, µM (highest dose often 38.3 µM), hits mostly inhibitors; hit rate 0.28% among 200,000; further: nearly all actives have a fitted effect of over 60% in size
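Compounds were added to a substrate mix at pH 7.2 (50 mM imidazole, 10 uM ATP, within the enzyme's linear range), followed by Kinase-Glo detection reagent; luminescence was measured after 8 minutes at ambient temperature.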
SMN2 splice up: increases expression of the SMN2 splice variant | HEK293 SMN2-luciferase splicing reporter, luminescence, 30-36 h | Potency, µM (top dose mostly 46.1 µM), most hits filed as activators | hit rate 2.8% among 210,000; further: nearly all actives have a fitted effect of over 55% in size
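HEK293 cells carry an SMN2 minigene-luciferase reporter in which exon 7 inclusion puts luciferase in frame. Cells were seeded at 2000 cells/well, attached for 10-12 hours, then exposed to compounds for 30-36 hours at 37C before ONE-Glo luminescence.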
NPC1 promoter act: NPC1 promoter activation | AID 485313 | hit rate 2.4% among 320,000 | Huh7 NPC1 promoter luciferase reporter, 24 h | Potency, µM (series often up to 9.22 µM), hits mostly activators; further: nearly all actives have a fitted effect of over 60% in size
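Compounds in DMSO were transferred onto Huh7 NPC1-luciferase reporter cells pre-incubated 2 h; after 24 h at 37 °C, Amplite reagent was dispensed and luminescence recorded 10 min later.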
A number is an active result; - = inactive; ? = inconclusive; . = no result given; [ ] = remark or other dose. The call rests on the fitted dose curve; in most records, active means well fitted curve in the direction sought with a large enough effect; inconclusive means small, poorly fitted or top-dose-only effect, or another doubt; inactive means no such curve, though single readings can be large; an effect the other way counts as inactive or inconclusive.

SMILES	ELG1 genotox	FLuc modulator	Rab9 promoter act	Luc counter	SMN2 splice up	NPC1 promoter act
COc1cc(C(=O)NC2=NCCS2)cc(OC)c1OC	-	-	-	-	?	-
Fc1ccc(OCc2nc3ccccc3s2)cc1	2.3µM	2.4µM	3.2µM	?	11µM	1.4µM
CNc1ncnc2c1ncn2[C@@H]1O[C@H](CO)[C@@H](O)[C@H]1O	16.4µM	-	-	.	-	-
COc1cc(OC)cc(-c2nc(-c3ccc(Br)cc3)no2)c1	-	13µM	?	-	-	-
COCCCNC(=S)N/N=C/c1cccc(OC)c1O	-	9.5µM	-	.	.	-
COc1ccc(CC(=O)Nc2cc3oc4ccccc4c3cc2OC)cc1	-	15µM	?	-	14µM	?
Cc1ccc(-c2nc3sc(C(N)=O)c(N)c3c3c2CCCC3)cc1	-	-	-	-	-	-
Cc1ccc(C(=O)NCC(c2ccco2)S(=O)(=O)c2ccc(Cl)cc2)cc1C (stereo not given)	.	-	.	.	.	.
CC(C)(C)C(=O)Nc1scc(-c2ccc(-c3ccccc3)cc2)c1C(=O)O	-	-	-	.	.	-
O=C(O)CCc1cc(I)c(O)c(I)c1	.	.	.	.	-	.
COc1ccc(CCNC(=O)c2oc3ccc(OC)cc3c2C)cc1	-	?	-	.	.	-
O=C(ONC1=NCCCCC1)c1ccc([N+](=O)[O-])cc1	-	-	-	-	-	-
CCN(CC)CC(=O)Nc1nc(-c2ccc(Cl)cc2)cs1	-	-	-	-	-	-
CCc1ccc2nc(NC(=O)CSCc3c(C)noc3C)sc2c1	-	21µM	-	-	?	-
Cc1cccc(NC(=O)NCc2ccc3c(c2)cc(C)n3C)c1	?	-	-	-	-	-
CCN(CC)c1ccc(NC(=O)c2cncc(Br)c2)cc1	-	16.9µM	?	-	?	?
NC(=O)CSc1nnc(-c2ccc3c(c2)OCO3)o1	?	15µM	2.5µM	-	13µM	2.8µM
C=C(C)C(=O)/C=C/C=C/c1ccccc1	.	.	.	-	-	.
COc1ccc(NC(=O)CSc2ncc3c(n2)-c2cc(Cl)ccc2N(Cc2ccccc2F)S3(=O)=O)cc1	.	-	.	.	.	.
COc1ccc(N(CC(=O)NCc2ccccc2Cl)S(=O)(=O)c2c(C)nn(C)c2C)cc1	.	-	.	.	-	.
CC(C)(C)c1ccc(S(=O)(=O)N2CCN(Cc3noc(CCC(=O)N4CCCCC4)n3)CC2)cc1	.	-	.	.	.	.
CCOc1ccc(-c2nc(C#N)c(NCc3ccc4c(c3)OCO4)o2)cc1	-	-	-	-	?	-
COc1cc(OC)c(NC(=O)N2CCc3c([nH]c4ccccc34)C2c2ccccc2F)cc1Cl (stereo not given)	.	-	.	.	.	.
O=S(=O)(c1ccccc1)c1nnn2c1nc(Nc1ccccc1)c1cc(Cl)ccc12	.	-	.	.	-	.
O=C(Nc1cccc(-c2nc3cc(Cl)ccc3o2)c1)C1CCCO1 (stereo not given)	-	-[2.3 µM]	-	-	25µM	-
SMILES	ELG1 genotox	FLuc modulator	Rab9 promoter act	Luc counter	SMN2 splice up	NPC1 promoter act
COc1ccc(C2=NN(S(=O)(=O)c3ccccc3)C(c3ccccc3)C2)cc1 (stereo not given)	-	-	-	.	.	-
O=C(Nc1cc(Br)ccc1O)c1cc(-c2ccccc2)on1	-	-	-	.	.	-
CCN(CC)c1ccc2cc(C(N)=O)c(=O)oc2c1	-	?	-	-	?	-
CC1CCc2sc(C(=O)NCC3CCCO3)cc2C1 (stereo not given)	?	11µM	4µM	.	.	2.8µM
N#C/C(=C\c1ccccn1)c1nc2ccccc2s1	?	3.38µM	?	-	-	-
COc1ccc(/C=N/NC(=O)CSc2ccccc2)cc1OC	-	12µM	-	-	-	-
FC(F)(F)c1cc(Cl)c2nc(-c3ccccc3)cn2c1	?	1.9µM	?	-	14µM	?
COc1ccc(Nc2nnc(SCC(=O)c3cc(C)n(CC4CCCO4)c3C)s2)cc1 (stereo not given)	-	3.8µM	-	-	-	-
Cc1cc(C2=NNC(=Nc3ccccc3)SC2)c(C)n1C	?	11µM	1.4µM	-	?	3.2µM
COc1ccc(C(=O)COC(=O)CCn2nnc(-c3cccc(O)c3OC)n2)cc1	-	9.53µM	-	-	-	-
CCCCCCCC/C=C\CCCCCCCC(N)=O	.	.	.	-	-	.
CCCNC(=O)c1ccc2c(c1)nc1n2CCCCC1	.	16.9µM	.	.	.	.
O=C1c2ccccc2-c2nnc(-c3ccc(O)cc3)cc21	?	0.54µM	0.5µM	11µM	6.3µM	0.63µM
